# Experimental data published in article PMC7862700, “An all-to-all approach to the identification of sequence-specific readers for epigenetic DNA modifications on cytosine”.
# What was measured:
# Test in all cases: DAPPL (digital affinity profiling via proximity ligation, sequencing); 10 mM Tris-HCl pH 7.5, 50 mM NaCl, 1 mM DTT, 4% glycerol, room temperature, 30 min; GST-TFs on glutathione beads, 16-mer random dsDNA library, 0.1% formaldehyde crosslink after washing; high values mean tight binding
# FLI1 = molecular target: T1, FLI1 (Homo sapiens, UniProt Q01543 1-452); conditions: protein: recombinant; tags: N-terminal GST; dsDNA, one strand shown
# T1 sequence: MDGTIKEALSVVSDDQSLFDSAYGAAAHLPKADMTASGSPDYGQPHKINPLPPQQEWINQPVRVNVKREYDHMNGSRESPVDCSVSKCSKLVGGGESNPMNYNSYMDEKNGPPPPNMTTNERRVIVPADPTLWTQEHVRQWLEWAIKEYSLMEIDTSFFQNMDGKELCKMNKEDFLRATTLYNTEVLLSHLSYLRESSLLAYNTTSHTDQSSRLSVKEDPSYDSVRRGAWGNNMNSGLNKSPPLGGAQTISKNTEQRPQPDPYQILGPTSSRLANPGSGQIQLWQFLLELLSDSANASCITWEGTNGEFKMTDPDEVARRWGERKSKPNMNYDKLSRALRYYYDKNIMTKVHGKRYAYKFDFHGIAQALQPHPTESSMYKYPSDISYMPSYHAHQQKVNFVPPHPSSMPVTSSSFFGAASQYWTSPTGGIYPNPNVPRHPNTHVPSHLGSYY
# In short: (§1)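 Pools were built from human transcription factors expressed in yeast as GST fusions, captured on glutathione beads and DNA-barcoded, along with a tag-only sample. Incubation with 200 nmole of a 16-mer random double-stranded DNA library lasted 30 min at room temperature in Tris/NaCl/DTT/glycerol buffer, and was followed by washing, 0.1% formaldehyde crosslinking, proximity ligation, PCR amplification and Illumina NextSeq500 sequencing. Binding signal is the quotient of each hexamer's read frequency for a factor and its frequency for the tag-only sample.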
# ELK1 = molecular target: T2, ELK1 (Homo sapiens, UniProt P19419 1-428); conditions: protein: recombinant; tags: N-terminal GST; dsDNA, one strand shown
# T2 sequence: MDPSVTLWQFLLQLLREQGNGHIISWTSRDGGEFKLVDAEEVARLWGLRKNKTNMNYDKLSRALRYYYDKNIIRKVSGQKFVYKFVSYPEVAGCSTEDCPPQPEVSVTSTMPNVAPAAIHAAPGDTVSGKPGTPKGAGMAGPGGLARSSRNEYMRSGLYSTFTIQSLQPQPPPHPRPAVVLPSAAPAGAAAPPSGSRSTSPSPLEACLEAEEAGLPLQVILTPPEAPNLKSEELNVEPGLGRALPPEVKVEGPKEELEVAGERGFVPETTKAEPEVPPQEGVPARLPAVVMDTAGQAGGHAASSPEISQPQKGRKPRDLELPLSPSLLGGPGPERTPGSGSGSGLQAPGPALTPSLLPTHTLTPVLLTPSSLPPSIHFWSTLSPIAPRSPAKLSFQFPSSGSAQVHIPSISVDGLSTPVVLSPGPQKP
# In short: as §1
# GABPA = molecular target: T3, GABPA (Homo sapiens, UniProt Q06546 1-454); conditions: protein: recombinant; tags: N-terminal GST; dsDNA, one strand shown
# T3 sequence: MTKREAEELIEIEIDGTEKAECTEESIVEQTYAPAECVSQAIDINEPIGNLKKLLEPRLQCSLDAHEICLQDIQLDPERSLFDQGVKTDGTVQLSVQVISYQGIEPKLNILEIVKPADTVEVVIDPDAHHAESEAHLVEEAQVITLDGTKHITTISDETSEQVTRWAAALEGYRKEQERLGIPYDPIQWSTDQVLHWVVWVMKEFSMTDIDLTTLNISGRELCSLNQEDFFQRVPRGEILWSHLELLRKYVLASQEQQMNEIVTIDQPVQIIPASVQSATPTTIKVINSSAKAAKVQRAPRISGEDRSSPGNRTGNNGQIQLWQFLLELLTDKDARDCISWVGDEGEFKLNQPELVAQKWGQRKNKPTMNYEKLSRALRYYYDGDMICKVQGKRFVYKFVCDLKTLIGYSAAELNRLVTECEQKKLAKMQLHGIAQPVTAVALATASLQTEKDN
# In short: as §1
# ERG = molecular target: T4, ERG (Homo sapiens, UniProt P11308 1-479); conditions: protein: recombinant; tags: N-terminal GST; dsDNA, one strand shown
# T4 sequence: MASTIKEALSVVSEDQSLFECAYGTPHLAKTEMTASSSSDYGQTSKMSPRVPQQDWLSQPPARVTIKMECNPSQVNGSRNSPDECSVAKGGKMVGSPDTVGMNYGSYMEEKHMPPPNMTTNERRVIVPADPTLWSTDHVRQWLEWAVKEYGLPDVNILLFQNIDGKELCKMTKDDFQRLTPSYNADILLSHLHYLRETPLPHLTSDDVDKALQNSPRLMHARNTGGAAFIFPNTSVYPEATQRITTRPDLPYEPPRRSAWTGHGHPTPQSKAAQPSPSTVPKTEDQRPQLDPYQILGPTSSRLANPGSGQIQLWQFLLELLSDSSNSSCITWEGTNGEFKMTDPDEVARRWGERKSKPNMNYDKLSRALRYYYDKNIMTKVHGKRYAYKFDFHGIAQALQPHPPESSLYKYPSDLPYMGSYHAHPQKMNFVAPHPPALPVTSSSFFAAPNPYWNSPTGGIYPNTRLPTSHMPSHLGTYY
# In short: as §1
# ELF1 = ELF1 (Homo sapiens, UniProt P32519 1-619); conditions: protein: recombinant; tags: N-terminal GST; dsDNA, one strand shown
# In short: as §1
# EHF = molecular target: T5, EHF (Homo sapiens, UniProt Q9NZC4 1-300); conditions: protein: recombinant; tags: N-terminal GST; dsDNA, one strand shown
# T5 sequence: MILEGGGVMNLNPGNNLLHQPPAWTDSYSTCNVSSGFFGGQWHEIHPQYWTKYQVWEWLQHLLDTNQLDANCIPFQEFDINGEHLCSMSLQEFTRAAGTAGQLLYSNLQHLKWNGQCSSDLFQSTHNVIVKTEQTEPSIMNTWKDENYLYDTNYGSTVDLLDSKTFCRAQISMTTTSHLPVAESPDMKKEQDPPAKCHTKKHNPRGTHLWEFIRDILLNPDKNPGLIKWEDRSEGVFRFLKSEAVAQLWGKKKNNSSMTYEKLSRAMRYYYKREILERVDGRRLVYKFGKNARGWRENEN
# In short: as §1
# SPI1 = SPI1 (Homo sapiens, UniProt P17947 1-270); conditions: protein: recombinant; tags: N-terminal GST; dsDNA, one strand shown
# In short: as §1
# SPIB = SPIB (Homo sapiens, UniProt Q01892 1-262); conditions: protein: recombinant; tags: N-terminal GST; dsDNA, one strand shown
# In short: as §1
# ELK3 = molecular target: T6, ELK3 (Homo sapiens, UniProt P41970 1-407); conditions: protein: recombinant; tags: N-terminal GST; dsDNA, one strand shown
# T6 sequence: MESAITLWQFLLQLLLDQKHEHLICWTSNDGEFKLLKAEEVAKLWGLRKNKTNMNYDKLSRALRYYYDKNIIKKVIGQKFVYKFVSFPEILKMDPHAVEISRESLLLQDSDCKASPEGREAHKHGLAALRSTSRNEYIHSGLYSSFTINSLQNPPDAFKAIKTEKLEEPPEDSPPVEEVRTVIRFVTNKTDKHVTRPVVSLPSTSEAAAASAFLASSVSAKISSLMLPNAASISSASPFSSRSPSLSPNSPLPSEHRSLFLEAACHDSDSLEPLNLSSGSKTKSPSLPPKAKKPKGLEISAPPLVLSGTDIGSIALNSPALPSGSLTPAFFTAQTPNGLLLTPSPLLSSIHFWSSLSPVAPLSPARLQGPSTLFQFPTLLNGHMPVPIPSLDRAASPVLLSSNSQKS
# In short: as §1
# FEV = molecular target: T7, FEV (Homo sapiens, UniProt Q99581 1-238); conditions: protein: recombinant; tags: N-terminal GST; dsDNA, one strand shown
# T7 sequence: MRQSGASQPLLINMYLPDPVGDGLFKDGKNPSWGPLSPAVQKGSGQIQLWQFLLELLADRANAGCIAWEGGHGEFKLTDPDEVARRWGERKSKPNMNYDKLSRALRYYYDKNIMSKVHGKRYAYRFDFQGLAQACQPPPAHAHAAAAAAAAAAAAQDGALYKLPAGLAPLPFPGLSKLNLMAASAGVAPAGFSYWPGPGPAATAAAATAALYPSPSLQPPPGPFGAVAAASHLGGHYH
# In short: as §1
# ETV5 = ETV5 (Homo sapiens, UniProt P41161 1-510); conditions: protein: recombinant; tags: N-terminal GST; dsDNA, one strand shown
# In short: as §1
# HSF1 = HSF1 (Homo sapiens, UniProt Q00613 1-529); conditions: protein: recombinant; tags: N-terminal GST; chain copies: 3; dsDNA, one strand shown
# In short: as §1
# SPIC = molecular target: T8, SPIC (Homo sapiens, UniProt Q8N5J4 1-248); conditions: protein: recombinant; tags: N-terminal GST; dsDNA, one strand shown
# T8 sequence: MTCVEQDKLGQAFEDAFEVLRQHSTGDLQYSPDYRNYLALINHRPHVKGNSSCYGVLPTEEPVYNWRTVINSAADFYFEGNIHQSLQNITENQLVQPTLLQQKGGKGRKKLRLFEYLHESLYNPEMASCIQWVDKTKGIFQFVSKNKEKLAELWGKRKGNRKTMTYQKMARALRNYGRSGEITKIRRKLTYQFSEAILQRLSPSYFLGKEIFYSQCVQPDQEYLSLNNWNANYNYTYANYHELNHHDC
# In short: as §1
# ELF4 = ELF4 (Homo sapiens, UniProt Q99607 1-663); conditions: protein: recombinant; tags: N-terminal GST; dsDNA, one strand shown
# In short: as §1
# ELK4 = molecular target: T9, ELK4 (Homo sapiens, UniProt P28324-2 1-405); conditions: protein: recombinant; tags: N-terminal GST; dsDNA, one strand shown
# T9 sequence: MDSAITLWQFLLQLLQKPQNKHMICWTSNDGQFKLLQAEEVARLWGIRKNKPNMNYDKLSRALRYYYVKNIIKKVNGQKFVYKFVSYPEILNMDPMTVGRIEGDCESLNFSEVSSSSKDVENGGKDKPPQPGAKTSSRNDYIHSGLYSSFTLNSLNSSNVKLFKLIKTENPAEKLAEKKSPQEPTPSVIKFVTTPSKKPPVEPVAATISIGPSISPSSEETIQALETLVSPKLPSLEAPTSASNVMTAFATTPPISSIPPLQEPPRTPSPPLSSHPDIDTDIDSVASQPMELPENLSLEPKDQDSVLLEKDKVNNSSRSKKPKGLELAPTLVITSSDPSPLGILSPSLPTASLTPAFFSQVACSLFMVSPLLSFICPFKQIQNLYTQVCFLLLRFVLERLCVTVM
# In short: as §1
# ETV2 = molecular target: T10, ETV2 (Homo sapiens, UniProt O00321 1-342); conditions: protein: recombinant; tags: N-terminal GST; dsDNA, one strand shown
# T10 sequence: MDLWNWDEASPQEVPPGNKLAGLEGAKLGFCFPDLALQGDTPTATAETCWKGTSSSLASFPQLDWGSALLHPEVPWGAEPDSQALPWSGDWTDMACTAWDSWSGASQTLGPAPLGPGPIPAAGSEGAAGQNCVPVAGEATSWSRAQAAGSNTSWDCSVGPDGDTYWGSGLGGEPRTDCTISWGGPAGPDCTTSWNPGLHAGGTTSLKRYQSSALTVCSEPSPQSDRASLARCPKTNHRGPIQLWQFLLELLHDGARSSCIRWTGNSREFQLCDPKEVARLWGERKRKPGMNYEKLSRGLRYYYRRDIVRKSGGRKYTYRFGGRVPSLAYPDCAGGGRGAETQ
# In short: as §1
# ELF3 = molecular target: T11, ELF3 (Homo sapiens, UniProt P78545 1-371); conditions: protein: recombinant; tags: N-terminal GST; dsDNA, one strand shown
# T11 sequence: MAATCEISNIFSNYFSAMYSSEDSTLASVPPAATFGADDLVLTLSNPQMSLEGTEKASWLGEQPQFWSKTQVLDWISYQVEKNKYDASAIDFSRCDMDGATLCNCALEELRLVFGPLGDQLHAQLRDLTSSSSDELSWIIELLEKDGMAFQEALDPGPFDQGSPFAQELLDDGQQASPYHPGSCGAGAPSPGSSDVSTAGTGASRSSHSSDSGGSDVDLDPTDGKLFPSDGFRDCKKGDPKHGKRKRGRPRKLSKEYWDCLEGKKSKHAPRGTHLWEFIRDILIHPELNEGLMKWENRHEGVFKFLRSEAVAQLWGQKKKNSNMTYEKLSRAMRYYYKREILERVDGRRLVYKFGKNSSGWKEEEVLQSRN
# In short: as §1
# CRX = CRX (Homo sapiens, UniProt O43186 1-299); conditions: protein: recombinant; tags: N-terminal GST; dsDNA, one strand shown
# In short: as §1
# ETV1 = ETV1 (Homo sapiens, UniProt P50549 1-477); conditions: protein: recombinant; tags: N-terminal GST; dsDNA, one strand shown
# In short: as §1
# Sequence of CRX (O43186 whole entry): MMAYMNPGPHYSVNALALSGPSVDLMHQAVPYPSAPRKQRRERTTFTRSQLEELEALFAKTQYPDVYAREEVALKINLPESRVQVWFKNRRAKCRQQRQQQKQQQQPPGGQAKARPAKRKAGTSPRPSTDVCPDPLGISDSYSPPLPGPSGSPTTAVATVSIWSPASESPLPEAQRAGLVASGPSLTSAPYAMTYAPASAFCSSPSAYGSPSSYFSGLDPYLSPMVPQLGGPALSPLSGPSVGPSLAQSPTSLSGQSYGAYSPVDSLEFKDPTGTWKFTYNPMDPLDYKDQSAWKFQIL
# Sequence of ETV5 (P41161 whole entry): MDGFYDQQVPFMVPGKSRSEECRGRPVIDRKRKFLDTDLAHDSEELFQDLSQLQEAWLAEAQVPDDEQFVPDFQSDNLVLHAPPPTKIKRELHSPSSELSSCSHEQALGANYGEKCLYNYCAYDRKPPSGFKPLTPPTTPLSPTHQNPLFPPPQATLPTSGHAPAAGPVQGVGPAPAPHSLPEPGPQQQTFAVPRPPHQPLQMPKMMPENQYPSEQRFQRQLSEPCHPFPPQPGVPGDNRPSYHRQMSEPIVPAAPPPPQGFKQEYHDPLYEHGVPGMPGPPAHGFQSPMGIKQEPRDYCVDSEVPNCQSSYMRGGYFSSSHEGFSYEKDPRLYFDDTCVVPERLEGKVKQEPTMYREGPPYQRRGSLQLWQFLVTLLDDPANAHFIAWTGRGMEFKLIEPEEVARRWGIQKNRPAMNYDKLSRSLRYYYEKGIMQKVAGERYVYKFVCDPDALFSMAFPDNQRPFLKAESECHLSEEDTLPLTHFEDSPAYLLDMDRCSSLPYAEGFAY
# Sequence of SPIB (Q01892 whole entry): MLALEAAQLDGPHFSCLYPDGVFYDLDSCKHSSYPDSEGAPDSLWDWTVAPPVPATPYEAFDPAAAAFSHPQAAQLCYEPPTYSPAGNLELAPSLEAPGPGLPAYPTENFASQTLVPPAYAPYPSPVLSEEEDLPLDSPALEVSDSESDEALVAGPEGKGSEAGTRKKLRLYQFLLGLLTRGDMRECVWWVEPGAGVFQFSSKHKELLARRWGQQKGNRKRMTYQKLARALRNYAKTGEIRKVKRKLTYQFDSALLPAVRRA
# Sequence of ELF1 (P32519 whole entry): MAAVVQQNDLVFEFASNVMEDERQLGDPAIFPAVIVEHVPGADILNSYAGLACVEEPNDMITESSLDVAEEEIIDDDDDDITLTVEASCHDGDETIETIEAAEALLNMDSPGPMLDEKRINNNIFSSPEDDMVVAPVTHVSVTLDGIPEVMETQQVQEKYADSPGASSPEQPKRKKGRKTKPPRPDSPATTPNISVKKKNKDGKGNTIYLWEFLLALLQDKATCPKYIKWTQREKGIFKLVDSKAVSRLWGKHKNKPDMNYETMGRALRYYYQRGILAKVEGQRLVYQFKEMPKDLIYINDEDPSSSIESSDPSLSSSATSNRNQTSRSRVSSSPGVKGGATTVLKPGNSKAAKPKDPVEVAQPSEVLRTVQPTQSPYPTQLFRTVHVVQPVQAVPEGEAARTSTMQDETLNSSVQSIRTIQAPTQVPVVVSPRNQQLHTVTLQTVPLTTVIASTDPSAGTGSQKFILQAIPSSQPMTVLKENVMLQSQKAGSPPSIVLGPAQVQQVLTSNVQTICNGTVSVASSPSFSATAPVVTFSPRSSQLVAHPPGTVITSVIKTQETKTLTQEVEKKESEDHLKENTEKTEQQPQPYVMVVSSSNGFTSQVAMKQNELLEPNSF
# Sequence of ELF4 (Q99607 whole entry): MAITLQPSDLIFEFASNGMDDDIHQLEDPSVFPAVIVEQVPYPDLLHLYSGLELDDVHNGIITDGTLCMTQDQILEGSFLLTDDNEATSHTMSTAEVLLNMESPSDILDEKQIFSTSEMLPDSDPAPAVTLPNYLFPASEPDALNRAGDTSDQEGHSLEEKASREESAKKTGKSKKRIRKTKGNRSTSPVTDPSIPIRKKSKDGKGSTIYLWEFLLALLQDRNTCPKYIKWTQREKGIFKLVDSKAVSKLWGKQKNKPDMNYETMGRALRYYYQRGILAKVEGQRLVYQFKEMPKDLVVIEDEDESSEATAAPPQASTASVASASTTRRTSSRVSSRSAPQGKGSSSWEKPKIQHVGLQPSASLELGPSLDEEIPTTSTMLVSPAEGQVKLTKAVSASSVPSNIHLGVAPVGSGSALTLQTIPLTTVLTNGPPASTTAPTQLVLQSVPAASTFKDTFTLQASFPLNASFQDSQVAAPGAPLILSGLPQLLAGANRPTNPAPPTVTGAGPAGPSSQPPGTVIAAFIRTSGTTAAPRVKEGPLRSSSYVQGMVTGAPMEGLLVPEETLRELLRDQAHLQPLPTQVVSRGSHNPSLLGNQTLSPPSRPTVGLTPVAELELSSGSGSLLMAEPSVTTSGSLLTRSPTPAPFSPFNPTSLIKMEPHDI
# Sequence of HSF1 (Q00613 whole entry): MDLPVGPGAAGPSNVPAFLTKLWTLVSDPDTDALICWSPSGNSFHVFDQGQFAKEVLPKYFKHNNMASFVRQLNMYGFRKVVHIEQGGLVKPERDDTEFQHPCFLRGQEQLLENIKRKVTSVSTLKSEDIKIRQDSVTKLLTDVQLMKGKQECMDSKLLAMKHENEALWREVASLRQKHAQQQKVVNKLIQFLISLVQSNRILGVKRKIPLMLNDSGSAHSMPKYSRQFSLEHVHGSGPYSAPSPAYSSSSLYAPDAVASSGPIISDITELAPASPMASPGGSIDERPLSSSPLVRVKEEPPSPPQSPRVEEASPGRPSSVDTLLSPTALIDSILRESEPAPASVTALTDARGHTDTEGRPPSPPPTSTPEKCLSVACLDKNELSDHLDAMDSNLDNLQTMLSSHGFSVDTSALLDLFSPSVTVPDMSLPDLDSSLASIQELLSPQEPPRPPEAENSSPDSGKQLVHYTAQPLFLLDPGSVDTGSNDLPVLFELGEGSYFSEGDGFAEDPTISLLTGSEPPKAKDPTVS
# Sequence of ETV1 (P50549 whole entry): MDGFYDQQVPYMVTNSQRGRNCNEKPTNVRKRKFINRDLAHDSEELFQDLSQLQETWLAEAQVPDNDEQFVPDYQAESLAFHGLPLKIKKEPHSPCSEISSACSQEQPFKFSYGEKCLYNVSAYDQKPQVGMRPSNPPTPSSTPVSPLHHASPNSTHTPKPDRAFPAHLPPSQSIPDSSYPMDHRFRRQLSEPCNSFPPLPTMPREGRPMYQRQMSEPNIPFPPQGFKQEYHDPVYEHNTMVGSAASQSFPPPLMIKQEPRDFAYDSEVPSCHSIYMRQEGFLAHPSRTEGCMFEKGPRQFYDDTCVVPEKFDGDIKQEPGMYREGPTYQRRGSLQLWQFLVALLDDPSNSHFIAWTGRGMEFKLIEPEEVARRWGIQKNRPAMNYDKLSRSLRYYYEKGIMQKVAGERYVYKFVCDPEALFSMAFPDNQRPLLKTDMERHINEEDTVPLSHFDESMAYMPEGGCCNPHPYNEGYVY
sequence,measurement,setting,value
CGTAAT,binding signal,FLI1,"1.19 fold enrichment (6-mer frequency, TF over GST control)"
same,binding signal,ELK1,"1.14 fold enrichment (6-mer frequency, TF over GST control)"
same,binding signal,GABPA,"1.13 fold enrichment (6-mer frequency, TF over GST control)"
same,binding signal,ERG,"1.19 fold enrichment (6-mer frequency, TF over GST control)"
same,binding signal,ELF1,"1.18 fold enrichment (6-mer frequency, TF over GST control)"
same,binding signal,EHF,"1.13 fold enrichment (6-mer frequency, TF over GST control)"
same,binding signal,SPI1,"1.16 fold enrichment (6-mer frequency, TF over GST control)"
same,binding signal,SPIB,"1.19 fold enrichment (6-mer frequency, TF over GST control)"
same,binding signal,ELK3,"1.04 fold enrichment (6-mer frequency, TF over GST control)"
same,binding signal,FEV,"1.19 fold enrichment (6-mer frequency, TF over GST control)"
same,binding signal,ETV5,"1.21 fold enrichment (6-mer frequency, TF over GST control)"
same,binding signal,HSF1,"1.5 fold enrichment (6-mer frequency, TF over GST control)"
same,binding signal,SPIC,"1.14 fold enrichment (6-mer frequency, TF over GST control)"
same,binding signal,ELF4,"1.22 fold enrichment (6-mer frequency, TF over GST control)"
same,binding signal,ELK4,"1.17 fold enrichment (6-mer frequency, TF over GST control)"
same,binding signal,ETV2,"1.17 fold enrichment (6-mer frequency, TF over GST control)"
same,binding signal,ELF3,"1.29 fold enrichment (6-mer frequency, TF over GST control)"
same,binding signal,CRX,"1.94 fold enrichment (6-mer frequency, TF over GST control)"
same,binding signal,ETV1,"1.24 fold enrichment (6-mer frequency, TF over GST control)"
